Results on four compounds are retold here after PubChem BioAssay (EPA / NIEHS).

A short description of test [1]: ATG_GRE_CIS: Attagene CIS-FACTORIAL HepG2 Assay for human Glucocorticoid Response Elements (GRE) (AID 2282947). The settings on record: HepG2 GRE cis-reporter, Attagene multiplex mRNA; actives raise or lower the signal. An outline of the steps:
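Multiplexed cis-reporter mRNA induction, HepG2, 24 h post-dose. RT-PCR, FAM-labelled, HpaI-digested amplicons by CE. Bidirectional fit vs DMSO.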

The nature of test [2]: ATG_ISRE_CIS: Attagene CIS-FACTORIAL HepG2 Assay for human Interferon Regulatory Factor 1 (IRF1) binding to an Interferon-Stimulated Response Element (ISRE) (AID 2282948). The settings on record: HepG2 ISRE cis-reporter (Attagene), mRNA transcription readout; actives raise or lower the signal. The method, boiled down:
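Multiplexed mRNA reporter readout in human liver HepG2 cells: cis-element-driven reporters transfected, compound added for 24 h, transcripts amplified, fluorescently labelled and sized by capillary electrophoresis; curve fitting bidirectional against DMSO.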

Test [3] in a line: ATG_M_32_CIS: Attagene CIS-FACTORIAL HepG2 Assay for M32 Transcription Factor (Internal Marker) (AID 2282949).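 Further: background control marker of the multiplexed CIS panel rather than a real target.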 The settings on record: HepG2 Attagene cis-factorial M32 reporter, mRNA; actives raise or lower the signal. An outline of the steps:
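Transient MRTU transfection of HepG2; 24 h compound treatment; TriZol RNA, oligo(dT) RT, reporter PCR, 6-FAM primer extension, HpaI cut, CE. Gain/loss of signal vs DMSO.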

Test [4] in a line: ATG_M_06_CIS: Attagene CIS-FACTORIAL HepG2 Assay for M06 Transcription Factor (Internal Marker) (AID 2282950). The settings on record: HepG2 Attagene CIS-FACTORIAL M06 internal marker reporter; actives raise or lower the signal. An outline of the steps:
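Terse: HepG2, transient MRTU transfection (FuGene 6), 24 h dosing; total RNA, oligo(dT) RT, PCR, FAM label, HpaI cut, capillary electrophoresis; bidirectional fit vs DMSO baseline; background-control endpoint.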

Test [5] concerns the target Hypoxia-inducible factor 1-alpha (Homo sapiens) (UniProt Q16665). Put plainly: ATG_HIF1a_CIS: Attagene CIS-FACTORIAL HepG2 Assay for human Hypoxia Inducible Factor 1 (HIF1A) (AID 2282951). The settings on record: HepG2 Attagene cis-factorial HIF1a reporter transcription; actives raise or lower the signal. An outline of the steps:
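Dosed 24 h, transfected HepG2 cells yielded total RNA whose reporter transcripts were RT-PCR-amplified and sized by capillary electrophoresis using fluorescent labelling; DMSO defined baseline, with gain and loss of signal both fitted.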

Test [6] addresses Hepatocyte nuclear factor 6 (Homo sapiens) (UniProt Q9UBC0). Put plainly: ATG_HNF6_CIS: Attagene CIS-FACTORIAL HepG2 Assay for human Hepatocyte Nuclear Factor 6 (HNF6) (AID 2282952). The settings on record: HepG2 Attagene cis-factorial HNF6 reporter transcription; actives raise or lower the signal. An outline of the steps: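 Endogenous factor activity read in transiently transfected HepG2 via promoter-regulated reporter transcripts. RNA harvested 24 h post-dosing, reverse-transcribed, PCR-amplified, FAM-labelled, HpaI-digested and resolved by capillary electrophoresis; fitted in both directions against DMSO.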

For test [7], the target named is Heat shock factor protein 1 (Homo sapiens) (UniProt Q00613). The experiment in a line: ATG_HSE_CIS: Attagene CIS-FACTORIAL HepG2 Assay for human Heat Shock Transcription Factor 1 (HSE) (AID 2282953). The settings on record: HepG2 HSE cis-reporter, Attagene RNA transcription; actives raise or lower the signal. The method, boiled down: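 Read-out: fluorescence of reporter-specific RT-PCR fragments separated by capillary electrophoresis. HepG2 carrying transfected cis-element reporter units; 24 h dosing; activity fitted in both directions relative to DMSO baseline.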

Test [8] in a line: ATG_MRE_CIS: Attagene CIS-FACTORIAL HepG2 Assay for human Metal Responsive Element (MRE) (AID 2282954). The settings on record: HepG2 MRE cis-reporter transcription, Attagene multiplex; actives raise or lower the signal. An outline of the steps:
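Multiplexed cis-reporter assay in human HepG2 liver cells, 24 h incubation with test chemical. Reporter transcripts measured by RT-PCR and capillary electrophoresis; values from bidirectional curve fitting versus DMSO.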

Test [9] is described as follows: ATG_PBREM_CIS: Attagene CIS-FACTORIAL HepG2 Assay for human Phenobarbital-responsive Enhancer Module (PBREM) (AID 2282955). The settings on record: HepG2 PBREM cis-reporter, Attagene multiplexed transcription; actives raise or lower the signal. An outline of the steps: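 Transfected liver-derived HepG2 cells exposed 24 h; PBREM reporter transcript quantified via RT-PCR and capillary electrophoresis, with activity in either direction referenced to DMSO.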

Test [10] can be described thus: ATG_PXRE_CIS: Attagene CIS-FACTORIAL HepG2 Assay for human Pregnane X Receptor Element (PXRE) (AID 2282957). The settings on record: HepG2 Attagene CIS-FACTORIAL PXRE reporter, mRNA; actives raise or lower the signal. The method, boiled down: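 Reporter transcripts under endogenous PXR-responsive cis-regulation quantified from total RNA of transfected HepG2 cells 24 h post-dosing, via RT-PCR with fluorescent primer extension and capillary electrophoresis. Gain or loss of signal fitted against DMSO baseline.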

Test [11] is described as follows: ATG_PPRE_CIS: Attagene CIS-FACTORIAL HepG2 Assay for human Peroxisome Proliferator-activated Response Element (PPRE) (AID 2282958). The settings on record: HepG2 PPRE cis-element reporter, Attagene transcription factor profiling; actives raise or lower the signal. An outline of the steps:
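Measured endpoint: PPRE-controlled reporter mRNA, detected by RT-PCR and capillary electrophoresis fluorescence, from transiently transfected HepG2 cells 24 h after dosing. Curves fitted in both directions using DMSO baseline.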

Test [12] is described as follows: ATG_RORE_CIS: Attagene CIS-FACTORIAL HepG2 Assay for human RAR-related Orphan Receptor Element (RORE) (AID 2282959). The settings on record: HepG2 Attagene cis-factorial RORE reporter, mRNA; actives raise or lower the signal. An outline of the steps: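 Transiently transfected HepG2 reporter cells were treated 24 h. Reporter transcripts were detected by RT-PCR and capillary electrophoresis, with bidirectional fitting against DMSO.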

Test [13] is described as follows: ATG_Sox_CIS: Attagene CIS-FACTORIAL HepG2 Assay for human SRY-box transcription factor (SOX) (AID 2282960). The settings on record: HepG2 Attagene cis-factorial SOX reporter, mRNA; actives raise or lower the signal. The method, boiled down: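 Gain- or loss-of-signal endpoint, fitted bidirectionally with DMSO as negative control. Based on reporter mRNA from transfected HepG2 cells harvested 24 h post-treatment and quantified via RT-PCR and capillary electrophoresis.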

Test [14] addresses Transcription factor Sp1 (Homo sapiens) (UniProt P08047). The experiment in a line: ATG_Sp1_CIS: Attagene CIS-FACTORIAL HepG2 Assay for human Specificity Protein 1 (Sp1) (AID 2282961). The settings on record: HepG2 Sp1 cis-reporter transcription, actives raise or lower the signal. The method, boiled down:
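Endpoint reflects endogenous Sp1 transcriptional activity, not an exogenous fusion protein: HepG2 cells with transfected cis-regulated reporters, 24 h dosing, RT-PCR/capillary electrophoresis mRNA read-out, DMSO-normalised bidirectional fit.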

Test [15] is described as follows: ATG_SREBP_CIS: Attagene CIS-FACTORIAL HepG2 Assay for human Sterol Regulatory Element Binding (SREBP) (AID 2282962). The settings on record: HepG2 Attagene cis-factorial SREBP reporter, mRNA; actives raise or lower the signal. The method, boiled down: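 Endogenous factor activity is measured in HepG2 through multiplexed reporter units under cis-element control. Following a 24 h incubation, reporter transcripts are reverse-transcribed, PCR-amplified and sized by capillary electrophoresis; activity is fitted in both directions relative to DMSO.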

Test [16] concerns the target Signal transducer and activator of transcription 3 (Homo sapiens) (UniProt P40763). The experiment in a line: ATG_STAT3_CIS: Attagene CIS-FACTORIAL HepG2 Assay for human Signal Transducer and Activator of Transcription 3 (STAT3) (AID 2282963). The settings on record: HepG2, Attagene cis-factorial STAT3 reporter transcription; actives raise or lower the signal. The method, boiled down:
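Cis-factorial format: endogenous transcription factors in HepG2 drive transfected reporter units. After 24 h treatment, reporter RNA was reverse-transcribed, amplified, FAM-labelled and HpaI-digested before CE analysis; activity scored in both directions against DMSO.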

Test [17] can be described thus: ATG_TA_CIS: Attagene CIS-FACTORIAL HepG2 Assay for human TA Basal Promoter (AID 2282964). The settings on record: HepG2 Attagene CIS-factorial TA basal promoter reporter; actives raise or lower the signal. An outline of the steps:
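Transfected HepG2, 24 h compound exposure; RNA → RT-PCR → FAM primer extension → HpaI cut → CE fluorescence. Gain/loss-of-signal fitted against DMSO negative control. Background-control readout.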

A short description of test [18]: ATG_TCF_b_cat_CIS: Attagene CIS-FACTORIAL HepG2 Assay for human T-Cell-Factor with beta-catenin (TCF/b-cat) (AID 2282965). The settings on record: HepG2 TCF/beta-catenin cis-reporter transcription, actives raise or lower the signal. The method, boiled down:
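Endogenous transcription factor activity is captured through cis-promoter reporter constructs transiently introduced into human HepG2 liver cells. Induced reporter mRNA is measured after 24 h and fitted bidirectionally relative to DMSO.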

The target of test [19] is Paired box protein Pax-6 (Homo sapiens) (UniProt P26367). Put plainly: ATG_Pax6_CIS: Attagene CIS-FACTORIAL HepG2 Assay for human Paired Box 6 (PAX6) (AID 2282956). The settings on record: HepG2 CIS-FACTORIAL PAX6 reporter transcription, RNA readout; actives raise or lower the signal. The method, boiled down:
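Fluorescent RT-PCR products separated by capillary electrophoresis report PAX6-linked promoter mRNA in HepG2 cells 24 h post-dose. Curves fitted bidirectionally, DMSO as negative control.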

In test [20] the target is Bile acid receptor (Homo sapiens) (UniProt Q96RI1). Put plainly: ATG_IR1_CIS: Attagene CIS-FACTORIAL HepG2 Assay for human Nuclear Receptor Subfamily 1 Group H Member 4 (NR1H4), IR1 submotif (AID 2282946). The settings on record: IR1 reporter transcription, actives raise or lower the signal. An outline of the steps:
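HepG2 cells transiently transfected with multiplexed cis-element reporter units read endogenous transcription factor activity. After 24 h compound exposure, reporter mRNA was quantified by RT-PCR, fluorescent labelling, HpaI digestion and capillary electrophoresis; bidirectional fitting versus DMSO baseline.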

Active and inactive are the calls of the source. How the source made its calls: active means hit-call score of the fitted dose curve at least 0.9, where 1 is the maximum; inactive means score below 0.9.

Sequence of Hepatocyte nuclear factor 6 (Homo sapiens) (Q9UBC0 whole entry, looked up): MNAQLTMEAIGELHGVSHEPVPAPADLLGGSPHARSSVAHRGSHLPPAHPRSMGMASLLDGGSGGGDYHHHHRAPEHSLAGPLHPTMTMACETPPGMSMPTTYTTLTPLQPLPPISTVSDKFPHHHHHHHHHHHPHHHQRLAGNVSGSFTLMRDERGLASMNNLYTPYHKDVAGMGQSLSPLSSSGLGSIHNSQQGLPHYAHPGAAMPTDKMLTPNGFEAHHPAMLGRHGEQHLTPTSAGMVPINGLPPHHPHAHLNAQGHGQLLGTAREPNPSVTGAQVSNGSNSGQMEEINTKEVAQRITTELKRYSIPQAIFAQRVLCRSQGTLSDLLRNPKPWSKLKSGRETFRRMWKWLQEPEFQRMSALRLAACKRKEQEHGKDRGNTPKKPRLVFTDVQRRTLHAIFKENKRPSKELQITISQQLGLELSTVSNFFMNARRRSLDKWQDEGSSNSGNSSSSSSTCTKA
Sequence of Heat shock factor protein 1 (Homo sapiens) (Q00613 whole entry, looked up, the tested form may be a part): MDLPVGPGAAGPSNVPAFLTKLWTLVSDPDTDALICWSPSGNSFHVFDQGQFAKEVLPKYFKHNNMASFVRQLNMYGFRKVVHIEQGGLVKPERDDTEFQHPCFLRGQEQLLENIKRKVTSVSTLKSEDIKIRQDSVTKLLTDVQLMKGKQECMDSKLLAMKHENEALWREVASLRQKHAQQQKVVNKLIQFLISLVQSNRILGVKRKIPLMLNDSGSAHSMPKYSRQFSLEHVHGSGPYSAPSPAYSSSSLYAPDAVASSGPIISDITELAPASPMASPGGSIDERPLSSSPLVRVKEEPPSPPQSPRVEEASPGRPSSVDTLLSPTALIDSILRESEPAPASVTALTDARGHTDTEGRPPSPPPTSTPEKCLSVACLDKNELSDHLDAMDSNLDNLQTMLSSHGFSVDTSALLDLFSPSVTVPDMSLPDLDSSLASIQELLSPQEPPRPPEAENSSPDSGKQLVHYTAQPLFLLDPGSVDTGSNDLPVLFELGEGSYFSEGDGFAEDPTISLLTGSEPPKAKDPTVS
Sequence of Transcription factor Sp1 (Homo sapiens) (P08047 whole entry, looked up, the tested form may be a part): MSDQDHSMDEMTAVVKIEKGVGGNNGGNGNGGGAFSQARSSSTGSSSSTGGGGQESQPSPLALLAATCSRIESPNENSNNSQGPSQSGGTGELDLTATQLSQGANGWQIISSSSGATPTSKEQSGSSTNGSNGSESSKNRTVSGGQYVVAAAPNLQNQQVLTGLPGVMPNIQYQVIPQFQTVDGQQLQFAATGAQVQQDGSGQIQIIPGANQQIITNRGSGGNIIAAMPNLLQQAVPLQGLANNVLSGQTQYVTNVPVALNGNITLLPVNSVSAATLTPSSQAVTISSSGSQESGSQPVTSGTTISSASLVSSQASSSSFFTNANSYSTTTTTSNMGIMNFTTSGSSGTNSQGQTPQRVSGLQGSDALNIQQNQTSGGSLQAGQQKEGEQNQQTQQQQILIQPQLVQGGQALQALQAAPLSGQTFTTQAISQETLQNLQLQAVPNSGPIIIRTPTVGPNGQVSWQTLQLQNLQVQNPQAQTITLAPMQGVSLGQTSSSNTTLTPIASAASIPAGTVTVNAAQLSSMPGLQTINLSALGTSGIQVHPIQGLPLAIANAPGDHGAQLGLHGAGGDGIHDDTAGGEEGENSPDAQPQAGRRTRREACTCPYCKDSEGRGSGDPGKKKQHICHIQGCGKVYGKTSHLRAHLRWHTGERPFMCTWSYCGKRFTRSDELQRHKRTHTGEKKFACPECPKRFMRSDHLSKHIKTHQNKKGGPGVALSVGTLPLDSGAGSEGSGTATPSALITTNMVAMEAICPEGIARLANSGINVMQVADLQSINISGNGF
Sequence of Signal transducer and activator of transcription 3 (Homo sapiens) (P40763 whole entry, looked up): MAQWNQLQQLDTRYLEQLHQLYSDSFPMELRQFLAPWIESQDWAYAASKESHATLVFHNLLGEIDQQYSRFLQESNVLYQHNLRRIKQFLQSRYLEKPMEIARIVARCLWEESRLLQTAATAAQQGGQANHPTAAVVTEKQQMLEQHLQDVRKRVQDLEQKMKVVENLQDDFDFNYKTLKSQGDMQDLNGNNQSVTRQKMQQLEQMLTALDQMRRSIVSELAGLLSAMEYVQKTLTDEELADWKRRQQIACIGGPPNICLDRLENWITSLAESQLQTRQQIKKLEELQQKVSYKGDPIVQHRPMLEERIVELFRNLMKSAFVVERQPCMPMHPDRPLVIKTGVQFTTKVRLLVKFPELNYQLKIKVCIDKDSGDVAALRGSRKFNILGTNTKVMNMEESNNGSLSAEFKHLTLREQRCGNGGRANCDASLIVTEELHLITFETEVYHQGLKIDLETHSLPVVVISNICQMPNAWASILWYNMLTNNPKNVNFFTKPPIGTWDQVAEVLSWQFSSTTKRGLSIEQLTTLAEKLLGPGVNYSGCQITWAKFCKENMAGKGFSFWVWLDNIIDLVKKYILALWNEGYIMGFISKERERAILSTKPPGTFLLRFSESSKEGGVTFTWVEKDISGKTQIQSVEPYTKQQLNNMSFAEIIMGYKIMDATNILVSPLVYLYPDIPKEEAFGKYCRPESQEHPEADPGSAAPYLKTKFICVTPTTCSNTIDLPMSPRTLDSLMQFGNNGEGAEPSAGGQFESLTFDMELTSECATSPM
Sequence of Hypoxia-inducible factor 1-alpha (Homo sapiens) (Q16665 whole entry, looked up): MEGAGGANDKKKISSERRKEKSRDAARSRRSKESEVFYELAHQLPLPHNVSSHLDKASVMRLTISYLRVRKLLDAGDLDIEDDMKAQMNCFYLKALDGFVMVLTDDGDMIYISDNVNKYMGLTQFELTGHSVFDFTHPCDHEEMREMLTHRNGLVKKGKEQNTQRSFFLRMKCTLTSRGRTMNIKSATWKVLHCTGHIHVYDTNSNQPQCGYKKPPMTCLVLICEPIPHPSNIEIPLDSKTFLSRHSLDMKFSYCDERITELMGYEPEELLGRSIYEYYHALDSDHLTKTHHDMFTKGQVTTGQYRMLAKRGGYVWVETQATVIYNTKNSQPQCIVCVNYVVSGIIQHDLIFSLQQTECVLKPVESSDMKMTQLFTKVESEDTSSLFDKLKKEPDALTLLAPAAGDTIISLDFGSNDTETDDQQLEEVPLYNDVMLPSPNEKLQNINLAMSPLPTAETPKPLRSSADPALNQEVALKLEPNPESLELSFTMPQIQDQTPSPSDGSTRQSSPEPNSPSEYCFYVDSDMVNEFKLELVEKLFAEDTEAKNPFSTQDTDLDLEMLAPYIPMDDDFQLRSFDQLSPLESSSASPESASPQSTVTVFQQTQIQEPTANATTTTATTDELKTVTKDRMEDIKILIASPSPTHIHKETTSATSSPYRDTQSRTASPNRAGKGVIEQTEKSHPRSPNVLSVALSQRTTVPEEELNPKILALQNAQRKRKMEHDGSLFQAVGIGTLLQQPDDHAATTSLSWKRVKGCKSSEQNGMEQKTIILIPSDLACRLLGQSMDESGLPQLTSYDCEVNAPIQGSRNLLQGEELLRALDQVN
Sequence of Paired box protein Pax-6 (Homo sapiens) (P26367 whole entry, looked up): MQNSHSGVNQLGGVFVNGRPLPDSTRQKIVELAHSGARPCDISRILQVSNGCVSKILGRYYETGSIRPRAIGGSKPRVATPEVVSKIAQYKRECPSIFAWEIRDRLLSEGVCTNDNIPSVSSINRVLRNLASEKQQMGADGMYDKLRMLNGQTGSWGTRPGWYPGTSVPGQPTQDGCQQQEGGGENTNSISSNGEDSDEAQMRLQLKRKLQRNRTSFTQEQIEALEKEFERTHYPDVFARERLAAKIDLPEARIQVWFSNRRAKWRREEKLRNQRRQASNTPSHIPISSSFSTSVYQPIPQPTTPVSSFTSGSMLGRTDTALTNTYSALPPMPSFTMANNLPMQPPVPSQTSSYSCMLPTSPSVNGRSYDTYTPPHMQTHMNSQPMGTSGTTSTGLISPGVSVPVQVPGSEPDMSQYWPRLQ
Sequence of Bile acid receptor (Homo sapiens) (Q96RI1 whole entry, looked up): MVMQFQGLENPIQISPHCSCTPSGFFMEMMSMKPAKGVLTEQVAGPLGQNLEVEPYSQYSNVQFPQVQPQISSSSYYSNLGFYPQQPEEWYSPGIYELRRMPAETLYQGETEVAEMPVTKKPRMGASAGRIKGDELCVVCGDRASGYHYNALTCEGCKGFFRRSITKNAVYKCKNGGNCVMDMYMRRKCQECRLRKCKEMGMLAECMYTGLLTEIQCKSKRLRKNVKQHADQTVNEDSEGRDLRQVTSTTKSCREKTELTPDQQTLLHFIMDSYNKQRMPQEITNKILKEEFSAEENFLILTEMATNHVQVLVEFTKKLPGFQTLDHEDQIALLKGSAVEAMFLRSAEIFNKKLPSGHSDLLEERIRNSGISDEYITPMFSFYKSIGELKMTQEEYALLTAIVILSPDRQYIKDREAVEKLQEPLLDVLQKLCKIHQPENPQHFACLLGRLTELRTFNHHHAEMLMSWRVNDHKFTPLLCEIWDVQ

As for `CC(C)(C)C(O)(CCc1ccc(Cl)cc1)Cn1cncn1` (stereo unspecified), the result in test [1], in test [2], in [3], in test [4], in [5] and in test [6] was inactive. Further, the call in test [7], in test [9], in test [11], in test [12], in test [13] and in [14] was inactive. Also, the outcome in test [16], in [17] and in [18] was inactive. The AC50 (in general, the midpoint of the concentration-response curve, whichever way the signal moves) is 100 µM (active) in test [8], 2.45 µM (active) in test [10] and 1.79 µM (active) in test [15].
As for `CNC(=O)Oc1cccc2c1OC(C)(C)C2`, the compound was classed as inactive in test [1], in test [2], in test [3], in test [4], in [5] and in test [6]. Besides, the compound was classed as inactive in test [7], in test [8], in test [9], in test [19], in [11] and in [13]. In addition, the result in test [14], in [15], in test [16], in [17] and in [18] was inactive. Further, the AC50 in test [10] is 17.1 µM (active).
Regarding `CS(=O)(=O)NC(=O)c1cc(Oc2ccc(C(F)(F)F)cc2Cl)ccc1[N+](=O)[O-]`, the outcome in test [20], in test [2], in test [3], in [4], in test [5] and in test [6] was inactive. Also, the compound was classed as inactive in [7], in [8], in test [9], in [12], in test [13] and in test [14]. Besides, the compound was classed as inactive in test [15], in test [16], in test [17] and in test [18]. Also, in [10], the AC50 was 8.23 µM (active).
In the case of `O=C(Nc1ccccc1)c1ccccc1I`, the compound was classed as inactive in test [1], in [2], in test [3], in [4], in [5] and in [6]. Also, the compound was classed as inactive in test [7], in test [8], in test [9], in test [11], in [12] and in [13]. The result in test [14], in test [16], in test [17] and in test [18] was inactive. In addition, the AC50 is 6.15 µM (active) in test [10] and 42.1 µM (active) in test [15].
